Hits are enriched below; roughly 7.3% of the tested compounds scored in any of these assays.
HCV inh: blocks hepatitis C virus; 340,000 tested, 3.4% active; Potency, µM (titrated, usually from 41.8 µM), most hits filed as inhibitors; Huh7.5.1 HCVcc-Cre infection, luciferase reporter, 44 h
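Luciferase read-out (15 sec integration) after a 15 min room-temperature substrate step quantifies HCVcc-Cre infection. Cells, 1,000 per well, had compound added 4 h post-plating, then virus at ~0.5 moi, and were cultured 44 h.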
FMDV antiviral: foot and mouth disease virus antiviral activity | FMDV antiviral cell-based qHTS | Potency, µM (top dose mostly 57.9 µM), usual class: inhibitors | 410,000 tested, 1.2% active | AID 1159524; calls by dose curve; tested in HEK293T cells; note: read-out not given here; nearly all actives have a fitted effect of over 45% in size
AmpC detergent: inhibitors of E. coli AmpC beta-lactamase with detergent; P00811; AmpC hydrolysis of nitrocefin, absorbance 480 nm, 0.01% Triton; Potency, µM (top dose mostly 114 µM), hits mostly inhibitors; 370,000 tested, 0.041% active; AID 485294; note: nearly all actives have a fitted effect of over 25% in size
Target sequence (P00811 whole entry, looked up): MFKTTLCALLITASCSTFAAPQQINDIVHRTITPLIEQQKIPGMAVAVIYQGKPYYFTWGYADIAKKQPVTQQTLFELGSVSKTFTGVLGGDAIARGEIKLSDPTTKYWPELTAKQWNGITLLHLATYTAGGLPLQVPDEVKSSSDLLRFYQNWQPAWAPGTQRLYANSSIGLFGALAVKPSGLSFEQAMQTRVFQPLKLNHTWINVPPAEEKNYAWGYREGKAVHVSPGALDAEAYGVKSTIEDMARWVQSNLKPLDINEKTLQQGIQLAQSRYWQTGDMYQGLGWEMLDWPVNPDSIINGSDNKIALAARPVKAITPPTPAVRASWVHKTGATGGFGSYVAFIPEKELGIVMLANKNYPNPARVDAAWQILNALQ
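20 mM phosphate pH 7.0 + 0.01% (detergent screen) or 0.0001% Triton X-100; 5.3 nM AmpC reagent; cpd preinc 15 min RT; nitrocefin (800 uM stock) to start; A480 q20 s × 4 min; Activity was normalised to no-enzyme and no-compound control wells.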
HCMV antiviral: blocks human cytomegalovirus replication; 410,000 tested, 4.5% active; activity change, negative = inhibition, % at 57.5 µM; HFF cells, HCMV-luciferase reporter, 72 h; hits give low values; in the data active = activity change below about -60%; inconclusive = no clear call, values can overlap the other calls; inactive = above about -39%
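Two-dose cell screen: HFF monolayers treated with compounds and infected with luciferase-expressing HCMV at 1 PFU/cell, 72 h at 37C, then lysed for luciferase measurement.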
AmpC no deterg: blocks E. coli AmpC beta-lactamase in detergent-free assay. P00811. 330,000 tested, 0.52% active. AmpC nitrocefin hydrolysis, absorbance 480 nm, 0.0001% Triton. Potency, µM (highest dose often 57.1 µM), usual class: inhibitors; note: nearly all actives have a fitted effect of over 20% in size
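AmpC (5.3 nM in the dispensed reagent) in 20 mM phosphate pH 7.0 with 0.01% (detergent screen) or 0.0001% Triton X-100 was preincubated with compounds for 15 min at room temperature. Nitrocefin was then added from an 800 uM solution, and hydrolysis was followed at 480 nm.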
Large screens that a line does not name were inactive; ! = not active in a repeat. Unless noted, calls come from the whole dose curve; as a rule, active = well fitted curve in the direction sought with a large enough effect; inconclusive = small, poorly fitted or top-dose-only effect, or another doubt; inactive = no such curve, though single readings can be large; an effect the other way counts as inactive or inconclusive.

CN(C)C(=O)c1ccc(Nc2nccc3c2cc(-c2ccsc2)n3C)cc1	none (no result: HCV inh, FMDV antiviral, AmpC detergent, AmpC no deterg)
O=C(NC1CCCC1)c1cccc(S(=O)(=O)N2CCOCC2)c1	AmpC detergent inconclusive, HCMV antiviral -102.8
C/C(=N\NP(=S)(c1ccccc1)c1ccccc1)c1ccc(O)cc1O	AmpC no deterg 15.8µM
CCCCCN1C(C(=O)c2ccccc2)=C(OC(=O)CC)c2ccccc2S1(=O)=O	HCMV antiviral -104.4 (no result: HCV inh, AmpC no deterg)
CCCC(=O)OC[C@H]1CN(C2CCCC2)S(=O)(=O)c2c(Oc3ccccc3)cccc2O1	none (no result: HCV inh, FMDV antiviral, AmpC detergent, AmpC no deterg)
CC(=O)Nc1ccc(/C=C/c2ccc3cccc([N+](=O)[O-])c3n2)cc1	HCV inh 11.2µM, HCMV antiviral -90.0
CCN1C(=O)CC(C(C)C)N(C2CCCC2)c2nc(Nc3ccc(C(=O)NC4CCN(C)CC4)cc3OC)ncc21 (stereo not drawn)	FMDV antiviral inconclusive (no result: AmpC detergent, HCMV antiviral, AmpC no deterg)
O=C(NCc1nnc2n1CCN(Cc1cc(F)cc(F)c1)CC2)c1cccc(F)c1	none (no result: HCV inh, AmpC detergent, HCMV antiviral, AmpC no deterg)
O=C(O)C(Cc1ccc(OS(=O)(=O)Cc2ccccc2)cc1)NS(=O)(=O)Cc1ccccc1 (stereo not drawn)	HCMV antiviral -60 (no result: AmpC detergent, AmpC no deterg)
CCOC(=O)c1ccc(CN(Cc2ccc(C)cc2)S(=O)(=O)c2ccc(F)c(C(=O)Nc3ccc(C)c(F)c3)c2)cc1	none (no result: HCV inh, AmpC no deterg)
Cc1ccc(NC(=S)NCCC(c2ccccc2)c2ccccc2)c(C)c1	HCV inh 11.2µM, HCMV antiviral -62.2
O=C(C1CCCN(Cc2ccc(Br)cc2)C1)N1CCCCC1 (stereo not drawn)	HCV inh 11.2µM, FMDV antiviral inconclusive, HCMV antiviral inconclusive
COc1cccc(NC(=O)c2ccc(-c3nc(COc4ccccc4)c(C)o3)cc2)c1	FMDV antiviral inconclusive, HCMV antiviral -65.6 (no result: HCV inh, AmpC no deterg)
O=C(NCc1ccccc1)c1ccc2c(c1)N(Cc1ccc(F)cc1)CCS2	none (no result: HCV inh, AmpC no deterg)
COc1ccc(CNS(=O)(=O)c2cc(Br)ccc2Br)c(OC)c1	none (no result: HCV inh, FMDV antiviral, AmpC detergent, AmpC no deterg)
COc1ccc(NC(=O)c2ccccc2-c2ccc(C(F)(F)F)cc2)cc1S(=O)(=O)N1CCOCC1	HCMV antiviral -67.3
CCOC(=O)c1sc2ccccc2c1S(=O)(=O)N1CCN(c2cccc(C)c2)C(C)C1 (stereo not drawn)	none (no result: HCV inh, AmpC no deterg)
CCOC(=O)c1[nH]c(C)c(CCC(=O)NCc2ccc(OCC)cc2)c1C	none (no result: HCV inh, AmpC no deterg)
COc1ccc(NC(=O)c2cc(-c3ccco3)nc3ccccc23)cc1S(=O)(=O)N1CCOCC1	HCV inh 8.91µM
CN(C)c1ccc(/C=C/c2ccc3ccccc3n2)cc1	HCV inh inconclusive, FMDV antiviral 6.3µM (no result: HCMV antiviral)
Cc1ccc(-c2csc3ncnc(N4CCN(S(=O)(=O)c5cccs5)CC4)c23)cc1	HCV inh inconclusive, FMDV antiviral inconclusive (no result: HCMV antiviral)
O=C(Nc1ccc(Cl)c(C(F)(F)F)c1)C(Cc1ccccc1)NS(=O)(=O)c1ccc(Br)s1 (stereo not drawn)	none (no result: HCV inh, AmpC no deterg)
Cc1ccc(OCCC(=O)N(Cc2ccccc2)c2c(N)n(Cc3ccccc3)c(=O)[nH]c2=O)cc1	HCV inh 11µM, AmpC detergent inconclusive, HCMV antiviral -81
O=C(c1ccc(S(=O)(=O)N2CCCC2)cc1)N(c1ccc(F)cc1)C1C=CS(=O)(=O)C1 (stereo not drawn)	HCMV antiviral -69
Cc1cc(C(=O)NCC2CCC3(CCN(Cc4ccc(F)cc4)CC3)O2)n(C)n1 (stereo not drawn)	none (no result: HCV inh, AmpC detergent, HCMV antiviral, AmpC no deterg)
C(=Cc1c[nH]c2ccccc12)c1nccc2ccccc12	HCV inh inconclusive (no result: AmpC detergent, AmpC no deterg)
O=C1NC[C@H](CCCCN2C[C@H](Cc3ccc(O)cc3)N(Cc3ccccc3)C(=O)C2=O)N(Cc2ccccc2)C1=O	none (no result: HCV inh, AmpC detergent, AmpC no deterg)
Cc1ccc(-n2nc3c(=O)n(CC(=O)c4ccc(F)cc4)nc(C)c3c2C)cc1	HCV inh inconclusive, FMDV antiviral 25µM, AmpC detergent inconclusive
COc1ccc(S(=O)(=O)n2nc(-c3cc(OC)c(OC)c(OC)c3)cc2N)cc1OC	HCV inh inconclusive
CCc1cccc2c(C(=O)COC(=O)[C@@H]3CC(O)CN3S(=O)(=O)c3ccccc3[N+](=O)[O-])c[nH]c12 (stereo partly drawn)	HCV inh inconclusive (no result: AmpC detergent)
Cc1nn(-c2ccccc2)c(C)c1C(=O)OCC(=O)c1c(N)n(CC(C)C)c(=O)n(C)c1=O	HCV inh 5.6µM, FMDV antiviral 32µM, AmpC detergent inconclusive, HCMV antiviral -79
C#CCNC(=O)c1ccc2sc([C@H]3C[C@H](O)[C@@H](CO)O3)nc2c1	none (no result: HCV inh, AmpC detergent, AmpC no deterg)
Cc1ccc(/C=C/c2nc3ccccc3s2)s1	FMDV antiviral inconclusive, HCMV antiviral inconclusive
CC[C@H]1Nc2ccc(OC)cc2[C@@H](NS(C)(=O)=O)[C@@H]1C	none (no result: HCV inh, FMDV antiviral, AmpC detergent, AmpC no deterg)
CCCCN(CCCNC(=O)c1cc(Nc2cccc(SC)c2)nc2ccccc12)Cc1ccccc1	HCMV antiviral -99.0 (no result: HCV inh, AmpC no deterg)
CCN(CC)c1ccc(-n2c(C)c(C(C)=O)c(C(C)=O)c2C)cc1	FMDV antiviral inconclusive, HCMV antiviral -62.6
CCOc1ccc(NC(=O)C(=O)NCCCn2ccnc2)cc1	AmpC no deterg 0.16µM (no result: FMDV antiviral)
Cc1c(S(=O)(=O)c2ccccn2)c(N)n(Cc2cccc(Cl)c2)c1C	none
COc1ccc(C(=O)Nc2ccc(Cl)cc2C(=O)N2CCOCC2)cc1	none
Cc1ccc(CNC(=O)CCc2nc(-c3cccs3)no2)cc1	AmpC detergent inconclusive, HCMV antiviral -74.5
CCCn1nc(C(=O)N2CCN(S(=O)(=O)c3ccc(C)c(C)c3)CC2)c2ccccc2c1=O	HCV inh 14µM, FMDV antiviral inconclusive
CCCCN(CC)CCCNC(=O)C1CCN(c2nc3ccc(CC)cc3s2)CC1	AmpC detergent inconclusive, HCMV antiviral -98 (no result: HCV inh, AmpC no deterg)
O=[N+]([O-])c1cccnc1N1CCN(c2ccccc2F)CC1	HCMV antiviral -61
CCc1cc(-c2[nH]ncc2-c2ccc3c(c2)OCO3)c(O)cc1O	HCV inh inconclusive, HCMV antiviral -99 (no result: FMDV antiviral)
COc1cccc(CN(CC(=O)NCc2ccccc2)S(=O)(=O)CCl)c1	none
C[C@H](CO)N1C[C@H](C)[C@@H](CN(C)S(=O)(=O)c2ccccc2C#N)OCc2cnnn2CCCC1=O	none (no result: HCV inh, AmpC detergent, AmpC no deterg)
Cc1ccc(NC(=O)N2CCc3ccccc32)cc1	HCV inh inconclusive
COc1ccc(NC(=O)Cn2nc(Cc3cccnc3)c3ccccc3c2=O)cc1OC	AmpC detergent inconclusive, AmpC no deterg 2.8µM
CCN(CC)c1ccc(N=Cc2c(O)n(-c3ccccc3C)c(=O)[nH]c2=O)cc1	AmpC detergent inconclusive (no result: FMDV antiviral)
Cc1csc(N(C(=O)c2cccc(S(=O)(=O)N(C)C)c2)c2ccccc2)n1	FMDV antiviral 8.91µM

Screens deposited in PubChem by National Center for Advancing Translational Sciences (NCATS).
